High-throughput results from PubChem BioAssay.
Sampled rows, rich in hits. Any-hit rate of the full collection: about 11%.
JMJD2A Tudor inh: qHTS Assay for Inhibitors of JMJD2A-Tudor Domain | hit rate 4.4% among 390,000 | AlphaScreen JMJD2A-Tudor / H3K4me3 peptide binding | Lysine-specific demethylase 4A (Homo sapiens), O75164 | Potency, µM (series often up to 114 µM), for inactives: at the top dose activity change, negative = inhibition, hits mostly inhibitors; note: % is set by controls: 0 for no effect and ±100 for the full control effect; nearly all actives have a fitted effect of over 50% in size
BAZ2B inh: qHTS Assay for Inhibitors of BAZ2B; Bromodomain adjacent to zinc finger domain protein 2B (Homo sapiens), Q9UIF8; AlphaScreen BAZ2B-H3K14Ac peptide displacement; Potency, µM (highest dose often 114 µM), for inactives: top-dose activity change, negative = inhibition, actives largely listed as inhibitors; hit rate 4.4% among 360,000; note: % is set by controls: 0 for no effect and ±100 for the full control effect; nearly all actives have a fitted effect of over 60% in size
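Complex of BAZ2B and biotin-H3K14Ac (50 nM apiece) forms over 30 min at RT, then faces library compounds up to 110 uM for another 30 min; AlphaScreen beads added, 20 min dark incubation, luminescence read.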
G9a inh: qHTS Assay for Inhibitors of Histone Lysine Methyltransferase G9a. hit rate 8.8% among 350,000. Potency, µM (top dose mostly 102 µM), inactives show top-dose activity, negative = inhibition, hits mostly inhibitors. AID 504332, 2011. G9a H3K9 monomethylation, AlphaScreen, 2 h; note: % is set by controls: 0 for no effect and ±100 for the full control effect; nearly all actives have a fitted effect of over 75% in size
Target sequence (Q96KQ7 913-1193 limits assumed): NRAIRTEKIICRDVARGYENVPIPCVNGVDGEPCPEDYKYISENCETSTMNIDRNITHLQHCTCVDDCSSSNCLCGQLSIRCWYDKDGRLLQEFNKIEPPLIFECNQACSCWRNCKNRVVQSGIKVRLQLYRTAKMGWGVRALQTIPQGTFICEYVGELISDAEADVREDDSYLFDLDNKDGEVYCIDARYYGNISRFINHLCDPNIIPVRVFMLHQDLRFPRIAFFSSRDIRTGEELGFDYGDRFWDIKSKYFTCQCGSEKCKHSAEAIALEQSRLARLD
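AlphaScreen read-out: biotin-H3K9 peptide (500 nM) methylation by 20 nM enzyme with 20 uM SAM, 2 h at room temperature after 15 min compound preincubation; anti-monomethyl H3K9 antibody plus donor/acceptor beads, 10 min dark.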
L3MBTL1 inh: qHTS Assay for the Inhibitors of L3MBTL1. AID 485360, 2010. AlphaScreen L3MBTL1–H3K9me1 peptide binding. Potency, µM (top dose mostly 57.1 µM), inactives show at the top dose activity, negative = inhibition, most hits filed as inhibitors. Lethal(3)malignant brain tumor-like protein 1 (Homo sapiens), Q9Y468. hit rate 0.66% among 230,000; note: % is set by controls: 0 for no effect and ±100 for the full control effect; nearly all actives have a fitted effect of over 60% in size
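AlphaScreen assay: L3MBTL1 (50 nM final) was preincubated 30 min at room temperature with biotinylated H3(1-15)K9me1 peptide (75 nM final), then 30 min with library compounds; streptavidin donor and nickel chelate acceptor beads (10 ug/mL final) added, 30 min dark.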
HP1b binding inh: HTS for Inhibitors of HP1-beta Chromodomain Interactions with Methylated Histone Tails | Chromobox protein homolog 1 (Homo sapiens), P83916 | AlphaScreen HP1-beta / biotin-H3K9me3 peptide binding | Potency, µM (highest dose often 114 µM), without a hit: at the top dose activity change, negative = inhibition, actives largely listed as inhibitors | hit rate 0.56% among 390,000; note: nearly all actives have a fitted effect of over 70% in size
Target sequence (P83916 whole entry, looked up): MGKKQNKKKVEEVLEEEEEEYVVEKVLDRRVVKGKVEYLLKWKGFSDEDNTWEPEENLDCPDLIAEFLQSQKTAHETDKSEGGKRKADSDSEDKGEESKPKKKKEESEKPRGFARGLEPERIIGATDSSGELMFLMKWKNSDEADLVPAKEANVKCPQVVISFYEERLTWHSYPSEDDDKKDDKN
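AlphaScreen: HP1-beta (50 nM) preformed 30 min with biotin-H3(1-18)K9me3 peptide (50 nM) in PBS pH 7.4, 0.01% Tween-20. Compound added for 30 min at RT, then streptavidin donor/nickel chelate acceptor beads (10 ug/mL) for 30 min.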
The depositor's hits bear a star; ? = inconclusive; nt = not tested or not shown; ! = not confirmed by another sample; [ ] = remark or other dose. Calls come from the whole dose curve; as a rule, active = well fitted inhibition curve with a large enough effect; inconclusive = small, poorly fitted or top-dose-only effect; inactive = no such curve, though single readings can be large or run the other way. Potency is the fitted concentration of half-maximal effect.

SMILES	JMJD2A Tudor inh	BAZ2B inh	G9a inh	L3MBTL1 inh	HP1b binding inh
C(=C\c1ccccc1)/CN1CCN(Cc2ccc3c(c2)OCCO3)CC1	nt	?	-49.2%[59 µM]	-23.6%[11.4 µM]	nt
Oc1ccccc1-c1ccccc1	nt	nt	20.7%[59 µM]	nt	nt
Cc1noc(C)c1C(=O)N1CCC[C@@]2(CCN(CC(C)C)C2)C1	nt	nt	-0.2%[12.7 µM]	nt	nt
CNC(C(=O)c1ccccc1)C(OC)c1ccc(C)cc1 (stereo not given)	-27.7%	-1.8%	44.7µM*	7.8%	32.3%
Cn1c(=O)c2c(-c3ccccc3)n3c(c2n(C)c1=O)C(c1cc(Cl)ccc1O)Nc1ccccc1-3 (stereo not given)	-24.5%	-21.9%	?	nt	17.1%
Cc1ccc(-n2c(C)cc(/C=C3/C(=O)NC(=O)N(C)C3=O)c2C)cc1	-22.8%	-4.5%	?	-4.4%	57.8%
CN[C@@H](C)[C@H](O)c1ccccc1	nt	nt	0.0447µM*	nt	nt
Cc1c(OC(=O)N(C)C)ccc2c1O/C(=C\c1ccco1)C2=O	-16.9%	56.2µM*	31.6µM*	nt	9.7%
CNC(=O)COC(=O)c1ccc(-c2nc3ccccc3s2)s1	-2.8%	3.3%	?	nt	10.5%
COc1ccc(CCNC(=O)CCc2c(C)nc3c(-c4ccc(F)cc4)c(C)nn3c2C)cc1OC	-8.8%	-24.5%	16.2%[59 µM]	nt	47.7%
CCC(C)N1C(=O)/C(=C\c2ccc(N3CCCCCC3)cc2)C(=O)NC1=S (stereo not given)	?	44.7µM*	3.55µM*	-7.4%	?
C[N+]1(C)CCC(OC(=O)C(c2ccccc2)c2ccccc2)CC1	?	nt	6.7µM*!	nt	16.8%
O=C(Nc1cccc2ncccc12)c1ccccc1Cl	-10.0%	?	79.4µM*	-8.3%	2.1%
COc1ccc(NC(=O)N2CC[C@@]3(CCCN(C(=O)Oc4ccccc4)C3)C2)cc1	nt	nt	5.1%[12.7 µM]	nt	nt
COc1cc(OC)c(OC)cc1CN1CCN(C(=O)Cc2ccccc2)CC1	17.8µM*	?	7.94µM*	0.5%	?
Cc1cc(-c2nc3ncccc3o2)ccc1NC(=O)c1ccccc1Br	4.1%	5.8%	-1.0%[59 µM]	nt	48.0%
O=C1OC(=O)C2C3CCC(O3)C12 (stereo not given)	nt	-4.5%	-1.8%[59 µM]	3.4%	nt
CN1C(=O)C(C2c3ccccc3C(=O)N2Cc2ccc([N+](=O)[O-])cc2)C(=O)N(C)C1=O (stereo not given)	-24.6%	-11.2%	nt	6.6%	55.7%
CC1O[C@@H](OC2CC[C@@]3(C=O)C4CC[C@]5(C)C(C6=CC(=O)OC6)CC[C@@]5(O)C4CC[C@]3(O)C2)C(O)C(O)C1O (stereo not given in full)	nt	nt	-30.3%[2.33 µM]	nt	nt
Cc1cc(C(=O)OCC(=O)NC(=O)c2cccn2C)c2ccccc2n1	10.9%	17.7%	?	-13.1%	13.4%
COc1cc(/C=C2\C(=O)NC(=O)N(c3ccccc3)C2=O)cc(OC)c1O	-19.4%	?	?	nt	21.0%
Cc1ccc(NC(=O)Nc2ccc3nc(N4CCN(C)CC4)cc(C)c3c2)cc1F	-13.9%	3.3%[57.1 µM]	-31.0%[59 µM]	nt	40.9%
CCCCCOc1c(OC)ccc2cc(C(=O)NCc3ccc4c(c3)OCO4)c(=O)[nH]c12	nt	nt	35.9%[59 µM]	nt	nt
Cc1ccnc(NS(=O)(=O)c2ccc(N=Cc3c(O)n(C)c(=O)n(C)c3=O)cc2)n1	-7.5%[57.1 µM]	?	44.7µM*	-3.3%	21.2%
N=C(N)c1ccc(CS(=O)(=O)F)cc1	nt	nt	-85.1%[59 µM]	nt	nt
SMILES	JMJD2A Tudor inh	BAZ2B inh	G9a inh	L3MBTL1 inh	HP1b binding inh
COC(=O)CSC1=NN1c1cc(C)nc(N)n1	-9.2%	1.8%	50.1µM*	6.1%	49.3%
CCOC(=O)C(=O)NC1CCSC1=O (stereo not given)	-4.9%	11.4%	50.1µM*	nt	3.4%
CCN(CCO)c1ccc(N=Cc2c(O)n(C)c(=S)[nH]c2=O)cc1	?	56.2µM*	35.5µM*	nt	14.4%
CCOC(=O)/C=C(C)/C=C/CC(C)CCCC(C)C (stereo not given)	nt	nt	2.2%[12.7 µM]	nt	nt
O=C1NC(=S)N(c2ccc(F)cc2)C(=O)/C1=C/c1ccco1	nt	1.78µM*	?	-93.6%	nt
CCCCC/C=C\C/C=C\C/C=C\C/C=C\CCCC(=O)Nc1ccc(O)cc1C	nt	nt	3.7%[59 µM]	nt	nt
O=C(Cn1c(=O)n(CC2CCC(C(=O)NCCc3ccccc3)CC2)c(=O)c2ccccc21)Nc1cccc(F)c1 (stereo not given)	56.2µM*	-0.9%	-6.1%[59 µM]	nt	10.6%
Nc1ccc2c3c(cccc13)-c1ccccc1-2	69.7%	nt	nt	nt	184.4%
CO[C@H]1[C@@H](O)CC(OC2[C@@H](O)CC(OC3[C@@H](O)C[C@H](OC4CC[C@@]5(C)C(CCC6C5CC(O)[C@]5(C)[C@H](C7=CC(=O)OC7)CCC65O)C4)O[C@@H]3C)O[C@@H]2C)O[C@@H]1C (stereo not given in full)	nt	nt	9.7%[12.7 µM]	nt	nt
Cc1cccc(CN2CCN(C(=O)Cc3ccccc3)CC2)c1	6.31µM*	79.4µM*	28.2µM*	-3.1%	?
C[C@H]1COC2=C1C(=O)C(=O)c1c2ccc2c1CCCC2(C)C	31.6µM*	14.1µM*	-168.5%[59 µM]	?	?
C[C@H]1C(=O)O[C@@H]2CCN3CC=C(COC(=O)[C@@](C)(O)[C@@]1(C)O)[C@H]23	nt	nt	22.6%[21.5 µM]	nt	nt
Cc1c(C)c2ccc(OCC(=O)N3CCC[C@@H]3C(=O)O)c(C)c2oc1=O	?	-8.8%[57.1 µM]	nt	12.9%	16.4%
C(=C\c1ccccc1)/CN1CCN(CCOC(c2ccccc2)c2ccccc2)CC1	nt	nt	11.2µM*	nt	nt
COc1ccc(O)c(CN2CCCC(C(=O)c3ccccc3SC)C2)c1 (stereo not given)	56.2µM*	50.1µM*	nt	-13.0%	?
O=C(Cc1ccccc1)N1CCN(Cc2cccnc2)CC1	4.47µM*	31.6µM*	6.31µM*	nt	-44.9%
Cc1ccc(N2C(=O)NC(=O)C(CCc3ccccn3)(Cc3ccc(F)cc3)C2=O)cc1 (stereo not given)	5.1%	-14.8%	-0.8%	-2.8%	39.2%
COc1cc(C(=O)OC2C[C@H]3CC[C@@H](C2)N3)ccc1O (stereo not given in full)	-17.1%	-19.1%	39.8µM*	nt	19.4%
Clc1ccc([C@@H](OCCN2CCCCC2)c2ccccc2)cc1	nt	nt	5.5%[21.5 µM]	nt	nt
CCOC(=O)c1cnc2c(ccc3ccccc32)c1Nc1ccc(C(C)=O)cc1	-12.8%	2.0%	-46.2%[59 µM]	nt	30.7%
